Laboratory results taken from ChEMBL document CHEMBL3988442, “University of Dundee, Small-Polar-MMV Screening Library” (2021).
Among all 48,000 compounds or so, about 13,000 (27%) showed an effect of 50% or more. This is one part of the list.

tested on: Wolbachia pipientis; assay: Anti-Wolbachia Cell-Based Screen; type: functional; parameters: scale not given: in the data most compounds retested in dose-response had high values; settings: 5 µM

Row | Compound | Percent Effect [%]
1 | O=C(CCn1cnnn1)N1CCCC(CO)(CCCc2ccccc2)C1 (configuration not stated) | 2.487
2 | Cc1cc(C(=O)N2C[C@@H]3CCCO[C@@H]3[C@H](N(C)C(C)C)C2)c(C)[nH]1 | -3.882
3 | Cc1cc(N2CCC(N3CCOCC3)C2)n2nc(C)c(C)c2n1 (configuration not stated) | -1.501
4 | COCCN(C)c1cnn(C)c(=O)c1Br | 101.6
5 | CCCc1noc(CCC(=O)N2CCCC(n3ccnc3C)C2)n1 (configuration not stated) | 4.516
6 | Cc1nn(C)cc1-c1cc(C(=O)NCC(C)(C)c2ccccc2F)n[nH]1 | 89.7
7 | C[C@@H]1CN(c2nc(O)cc(Cc3ccccc3F)n2)C[C@H](C)O1 | 156.7
8 | CCc1noc(CN(C)Cc2ccc(N3CCCCC3)cc2)n1 | 6.491
9 | O=C(CNC(=O)Nc1c(F)cc(F)cc1-c1ccccc1)NC1CC1 | 131.5
10 | Cc1ccc(CNC(=O)NC2CCC(O)CC2)c(N2CCCC2)c1 (configuration not stated) | -1.85
11 | CC(C)(C)NC(=O)CN1CCN(C(=O)Nc2ccc(F)cc2F)CC1 | 10.15
12 | CCc1ccc(CNc2ccccc2CN2CCC(O)CC2)o1 | -8.641
13 | CC[C@H](C)Cn1nc(C2CCNCC2)n(Cc2ccccc2)c1=O | -2.943
14 | CN(Cc1ccccn1)C(=O)CC1CCOc2ccccc21 (configuration not stated) | -4.334
15 | NC(=O)C1CCN(C(=O)CCSCc2ccc(Cl)c(Cl)c2)CC1 | 148.4
16 | CC(C)(NC(=O)c1cnc(C(C)(C)C)s1)C(N)=O | -3.596
17 | Cc1cc(NC(=O)CCN(CC2CCOC2)C2CC2)no1 (configuration not stated) | 14.41
18 | Cn1cnnc1CNC(=O)Nc1cc(C(F)(F)F)c[nH]c1=O | -11.16
19 | CNC(=O)C1(c2cnccn2)CCCN1C(=O)c1cccc(C)n1 (configuration not stated) | 90.25
20 | COc1cc2cc3c(nc2cc1OC)OCCN(CC1CC1)C3 | 154.4
21 | COc1ccc(Cl)cc1NCC(=O)NCCc1ccccn1 | 3.443
22 | CC(C)Oc1cccc(C(=O)C2CCCN(S(=O)(=O)C(C)C)C2)c1 (configuration not stated) | 1.86
23 | C=Cn1cc(CN2CCN(CC3(c4ccccc4)CC3)CC2)c(C)n1 | 101.3

Row | Compound | Percent Effect [%]
24 | CCn1cc(CN2CCCN(C(=O)c3c(C)oc(C)c3C)CC2)cn1 | 105.9
25 | O=C(CN1C=Nc2ccccc2S1(=O)=O)NCCc1cccs1 | 3.571
26 | COCCCN(CCOC)C(=O)Nc1ccc(Br)cc1 | 130.2
27 | COc1ccc(OC)c(C(=O)Nc2cccnc2-n2cncn2)c1 | 13.43
28 | CN(C)C(=O)CN1C[C@H]2CCN(C(=O)c3ccccc3)CC[C@H]2S1(=O)=O | -0.2408
29 | CN(C)CCNC(=O)c1noc2c1CN(C(=O)N(C)C)CC2 | 9.564
30 | Cc1noc([C@@H]2C[C@H]3OCC[C@H]3N(Cc3cc(C)c(C)o3)C2)n1.O=C(O)C(F)(F)F | -0.5348
31 | N#Cc1ccsc1NC(=O)CCN1CCn2c(nnc2C2CC2)C1 | 113.3
32 | CCCn1ncc(C(=O)N2CCN(C3Cc4ccccc4C3)CC2)c1C | 1.653
33 | Cc1cc(F)ccc1S(=O)(=O)NCC(O)c1cccn1C (configuration not stated) | -4.916
34 | Cc1ccc2c(n1)N(CCn1cccn1)CCN(C(=O)CC1CC1)C2.O=C(O)C(F)(F)F | 5.383
35 | COCC(=O)N1CCN(CCn2cccn2)c2nc(C)ccc2C1.O=C(O)C(F)(F)F | 116.6
36 | Cc1nc(C)c(C)c(N2CCC3(CCOC3)C2)n1 (configuration not stated) | 0.7248
37 | CCC[C@@H]1CN(C(=O)c2ccccc2-c2ccccc2)C[C@H]1N(C)C | -11.45
38 | CCC(CO)N(Cc1ccsc1)Cc1ccc(-c2ccn[nH]2)s1 (configuration not stated) | -9.048
39 | CC(C)=Cc1c(-c2ccccc2)ncn1CCN(C)S(C)(=O)=O | -6.043
40 | CN(C)CCN1CCO[C@H]2CN(C(=O)c3ccsc3)C[C@H]21.O=C(O)C(F)(F)F.O=C(O)C(F)(F)F | 117.2
41 | Cc1cnccc1Cn1ccnc1C1CCOC1 (configuration not stated) | -17.66
42 | Fc1ccccc1-c1noc2c1CN(CC1CC1)CC2 | -13.76
43 | O=C(NC1CC1)[C@@H]1CCO[C@@H]2CCN(C3CCOCC3)C[C@H]21.O=C(O)C(F)(F)F | -6.605
44 | Cc1nc(CNCC2CCCN(C(=O)OC(C)(C)C)C2)cs1 (configuration not stated) | 4.206
45 | CCc1c(C)nn(CCNC(=O)Cc2csc(C)n2)c1C | -26.69
46 | CCNC(=O)CN(Cc1ccoc1)C1CCCCC1 | -9.878

Row | Compound | Percent Effect [%]
47 | CCCC1(CO)CCCN(C(=O)CNC(N)=O)C1 (configuration not stated) | 100.2
48 | c1coc(CN2Cc3nccn3CC(Cn3cncn3)C2)c1 (configuration not stated) | 1.02
49 | CN(CCc1ccccc1)c1cnn(Cc2ccccn2)c(=O)c1 | 5.151
50 | O=C(O)C(F)(F)F.O=S(=O)(C1CC1)N1C[C@H]2CCC[C@@]2(COc2ccccn2)C1 | 2.736
51 | COC(=O)c1ccc(-c2noc(CN(CCO)Cc3cccs3)n2)cc1 | 109.2
52 | Cc1ccc(NC(=O)NC(C)c2nc[nH]n2)cc1 (configuration not stated) | -1.45
53 | O=C(NCc1n[nH]c2c1CCCCC2)c1cnn2c1CCCC2 | -12.98
54 | COc1cccc(-c2cc(CN)ccc2F)c1F | -9.579
55 | O=C(CC(F)(F)F)N1C[C@@H]2CC[C@H](C1)N(Cc1ccccc1)C2=O | -3.015
56 | COc1ccccc1CN1CC(OC)CN(C(=O)CC(C)C)CC1=O (configuration not stated) | 106.9
57 | CC(Cn1cccn1)NCC(=O)NC1(C#N)CCCCC1 (configuration not stated) | 4.138
58 | O=C(Cc1ccc2c(c1)OCCO2)N1CCCC(n2cccn2)C1 (configuration not stated) | 7.45
59 | COc1cc2c(nn1)CCN(Cc1nc(Cc3ccccc3)no1)C2 | -1.36
60 | CS(=O)(=O)Nc1cccc(CNC(=O)CCc2ccsc2)c1 | -4.988
61 | Cc1sc2nc(CCN)nc(N3CCN(S(C)(=O)=O)CC3)c2c1C | 5.151
62 | CCC(C(=O)NCc1ccncc1)N(c1cccc(C)c1)S(C)(=O)=O (configuration not stated) | -0.3468
63 | CO[C@H]1CO[C@@]2(CCCN(C(=O)C3CC=CC3)C2)C1 | 107.2
64 | Cc1cccc(O[C@H]2COCCN(Cc3sc(C)nc3C)C2)n1 | 12.2
65 | CCC(Cn1ccnc1)n1cnc2scc(C)c2c1=O (configuration not stated) | 110.7
66 | Cc1nccc(N2CCC(Cc3cccc(C(=O)O)c3)CC2)n1 | 4.494
67 | Cc1cc(C)c(C(=O)N2CCn3nc(C(=O)NCCN(C)C)cc3C2)[nH]1 | -6.569
